About 360 (0.41%) of roughly 87,000 compounds were called active. The entries come from a sample that favours actives as a whole. Values without a mark were called inactive. Rule as the data show it: active = cytotoxicity above about 50%; inactive = the rest.
Test: cytotoxicity in HT1080 fibrosarcoma cells, cell-based, fluorescence readout (AID 620);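 also: cells exposed to compound overnight then 4 h with Alamar Blue; 0% = vehicle DMSO and 100% = killing control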
Conditions: HT1080 viability, at 10 µM, hits give high values
For `C=CCSc1nccc(-c2nn(-c3ccc(C)cc3)ccc2=O)n1`, the cytotoxicity was 44.5%. In the case of `CCNc1nc(NC(C)C)nc(NS(=O)(=O)c2ccc(Cl)cc2)n1`, the cytotoxicity was -8.8%. In the case of `C=CCSc1ncc(C#N)c(N)n1`, the cytotoxicity was 14.9%. In the case of `CCN(CC)c1ccc2cc(-c3nc4ccccc4n3C)c(=O)oc2c1`, the cytotoxicity was 62% (active). `COc1ccc(O)c(C(=O)c2cc(C#N)c(=O)n(CCN3CCOCC3)c2)c1` showed a cytotoxicity of 7%. `Cc1ccc(C2CC(=O)Nc3cc4c(cc32)OCO4)o1` (configuration not stated) gave a cytotoxicity of 40%. In the case of `COc1ccc(N2CCN(Cc3nc4c(c(=O)n(C)c(=O)n4C)n3CCc3ccccc3)CC2)cc1`, the cytotoxicity was 0.1%. Work on `O=C(NC1CCN(C(=O)N2c3ccccc3Sc3ccccc32)CC1)c1ccco1` yielded a cytotoxicity of 3.2%. In the case of `COc1ccc(C(=O)c2ccc(N(C)C)cc2)c2ccccc12`, the cytotoxicity was 63.3% (active). Work on `CCc1cc2c(=O)n(Cc3ccco3)c(SCC(=O)N3CCCc4ccccc43)nc2s1` yielded a cytotoxicity of -1.5%. For `Cc1cccc2cc(C#N)c(SCC(=O)N3CC(=O)Nc4ccccc43)nc12`, the cytotoxicity was 62.5% (active). Compound `O=S(=O)(c1cccc(-c2nc3ccccc3s2)c1)N1CCOCC1` has a cytotoxicity of -1%. Work on `CCOC(=O)CSc1nc(-c2cccs2)nc2c1c(=O)n(C)c(=O)n2C` yielded a cytotoxicity of 1.5%. Work on `Cc1ccc2c(c1)c1c3n2CCCNC3CCC1` (configuration not stated) yielded a cytotoxicity of -1.3%. Compound `Nc1cccc2cnccc12` has a cytotoxicity of 20.7%. `CCOC(=O)c1cc(-c2ccc(C)o2)nn1CCC#N` gave a cytotoxicity of 0.3%. In the case of `CCOc1ccc(C2=Nn3c(nnc3-c3ccccc3OC)SC2)cc1`, the cytotoxicity was 62.9% (active). In the case of `Cc1ccc(C2NC(=O)c3ccccc3N2)s1` (configuration not stated), the cytotoxicity was 57.7% (active). In the case of `Cc1cc(NC(=O)c2oc3ccccc3c2C)ccc1-n1cnnn1`, the cytotoxicity was 75.3% (active). In the case of `CCOCC(=O)Nc1nnc(COc2ccc(Cl)cc2)s1`, the cytotoxicity was 17.8%. Compound `CCn1c(SCc2ccccc2)nnc1-c1ccc(S(=O)(=O)N2CCCCC2)cc1` has a cytotoxicity of -8.1%. `COC(=O)c1ccc(Oc2nc(C)cc(Oc3ccccc3)n2)cc1` gave a cytotoxicity of 11.3%. For `CC(C)CC(NC(=O)C1CCC(C)CC1)C(=O)NCc1ccccn1` (configuration not stated), the cytotoxicity was 23.1%. `CNS(=O)(=O)c1ccc(Oc2ccc(S(=O)(=O)NC)cc2)cc1` gave a cytotoxicity of -5.5%. In the case of `CN(C)/C=C(\C(=O)c1ccc(Cl)cc1)c1nnnn1-c1ccc(Cl)cc1`, the cytotoxicity was 5.8%. For `COc1ccc(C2=Nn3c(nnc3-c3ccccc3OC)SC2)cc1OC`, the cytotoxicity was 56.1% (active). Work on `COc1ccc(-n2nnnc2-c2cccnc2)cc1` yielded a cytotoxicity of -4.2%. For `COc1ccc(NC(=O)CSc2nnc(-c3ccccc3C)n2C)cc1`, the cytotoxicity was 3%. In the case of `Cc1ccc(-n2c(-c3ccc(Br)cc3)c[n+]3c2CCc2ccc4cccnc4c2-3)cc1`, the cytotoxicity was 63.8% (active). Compound `COC(=O)c1sc(NC(=O)c2oc3ccccc3c2C)nc1C` has a cytotoxicity of -14.4%. With `CCCn1c(NCc2ccc(C)o2)nc2ccccc21` the cytotoxicity was 0.5%. In the case of `COc1cc(C(=O)N2CCN(c3cccc(C)c3C)CC2)cc(OC)c1OC`, the cytotoxicity was 62.4% (active). `CCCCNC(=O)c1cc2c(=O)n3cccc(C)c3nc2n(Cc2ccccc2)c1=N` gave a cytotoxicity of 19.2%. `O=C(c1ccc(F)cc1)N1CCN(c2ncccn2)CC1` gave a cytotoxicity of 2%. In the case of `CCCCNc1c(C(=O)OCC)c(=O)[nH]c2ccccc12`, the cytotoxicity was 0.1%. For `CC(=O)Nc1ccc2nc(-c3ccccn3)[nH]c2c1`, the cytotoxicity was 7.2%. With `C=CC1C(N2CCOCC2)C(C)(C)S1(=O)=O` (configuration not stated) the cytotoxicity was 0.5%. `Cc1ccc2c(C)c(C(=O)Nc3nnc(C)s3)oc2c1` showed a cytotoxicity of 1.1%. In the case of `O=C(c1c[nH]c2ccc(F)cc2c1=O)N1CCCCCC1`, the cytotoxicity was 67.1% (active). With `CCSC1(SCC)N=C(N)C2(C#N)C(c3ccccc3)NC(C)=C(C)C12C#N` (configuration not stated) the cytotoxicity was 6.9%. In the case of `CCCC1=Nc2cc(C(=O)NCCCOCC)ccc2Sc2ccccc21`, the cytotoxicity was 63.8% (active). Compound `Cn1c(SCc2cc(=O)[nH]c3ccccc23)nnc1-c1ccc(Br)cc1` has a cytotoxicity of 6%. For `COc1cccc(-n2c(SC)nnc2-c2c[nH]c3ccccc23)c1`, the cytotoxicity was 6.9%. Work on `CSC1CCCCC1(O)CSc1nc2ccccc2o1` (configuration not stated) yielded a cytotoxicity of -0.9%. With `CS(=O)(=O)N1CCN(c2ccccc2NC(=O)c2ccc(-c3ccc(Cl)cc3Cl)o2)CC1` the cytotoxicity was 6%. `COCCNC(=O)C1(C)C=CCN1C(C)=O` (configuration not stated) showed a cytotoxicity of -17.3%. `COc1ccc(C(=O)Nc2ccc(N3CCOCC3)cc2)cc1OC` showed a cytotoxicity of -4.9%. In the case of `COc1ccccc1NC(=S)NNC(=O)c1ccc(Cl)cc1Cl`, the cytotoxicity was -4%. `CCOC(=O)C1=C(C)N(CCCC(=O)O)C(=O)NC1c1ccccc1OC(=O)c1cccs1` (configuration not stated) gave a cytotoxicity of -19.7%. With `COc1ccc(NC(=O)/C(Cl)=C(/Cl)S(=O)(=O)Cc2ccccc2)cn1` the cytotoxicity was 79.3% (active). Work on `COc1ccc(C(=O)c2ccc(OC)c(OC)c2)cc1OC` yielded a cytotoxicity of 14.8%. In the case of `O=C(Nc1ccc(N2CCOCC2)c(Cl)c1)c1cccc(F)c1`, the cytotoxicity was 22.9%. In the case of `CC1=C(C)/C(=N\OS(=O)(=O)c2ccccc2)C=CC1=O`, the cytotoxicity was 70.2% (active). With `Cc1c(NC(=O)CSc2ccccn2)c(=O)n(-c2ccccc2)n1C` the cytotoxicity was 1.3%. `O=S(=O)(O/N=C1\CCCc2ccccc21)c1ccccc1` gave a cytotoxicity of 21.4%. For `CCOC(=O)CSc1nc(-c2ccccc2)cc(C(F)(F)F)n1`, the cytotoxicity was -7.2%. Compound `CC(C)COc1ccc(CNC(=S)N/N=C/c2ccc([N+](=O)[O-])cc2)cc1` has a cytotoxicity of -12.7%. Compound `Cc1nc2c(cnn2-c2ccccc2Cl)c(=O)n1-c1ccc(N2CCC(C)CC2)cc1` has a cytotoxicity of 0.5%. In the case of `Cc1occc1C(=O)Nc1ccc2c(c1)OCCO2`, the cytotoxicity was 11.2%. In the case of `Cc1nnc(NC(=O)CSc2nccn2-c2cccc(C)c2C)s1`, the cytotoxicity was 54.7% (active). For `CCOc1cc(/C=N/n2cnnc2)c(Br)cc1O`, the cytotoxicity was 62.2% (active). With `CCCc1nc2oc3cc(OC)ccc3c(=O)c2c(=O)n1Cc1ccco1` the cytotoxicity was -4.1%. In the case of `Cc1cc(NC(=O)COc2ccccc2)n(-c2ccccc2)n1`, the cytotoxicity was 7.7%. For `COc1cccc(NC(=O)Nc2ccc3c(c2)N(C)C(=O)CS3)c1`, the cytotoxicity was 6%. In the case of `O=S(=O)(C/C(=C/CO)S(=O)(=O)c1ccccc1)c1ccccc1`, the cytotoxicity was 51.2% (active). Compound `CSc1nc(C)c2cc(C)oc2n1` has a cytotoxicity of 10.3%. In the case of `CCOC(=O)N1CCN(C(=O)c2ccc(CS(=O)(=O)c3ccc(OC)cc3)o2)CC1`, the cytotoxicity was 0.8%. In the case of `Brc1ccc(-c2cn3cccnc3n2)cc1`, the cytotoxicity was 9.4%. For `COc1cccc(Oc2cn[nH]c2-c2ccc(OC)cc2O)c1`, the cytotoxicity was 19.1%. Work on `COc1cc(NC(=O)c2nccnc2C(=O)O)cc(OC)c1` yielded a cytotoxicity of -8%. For `COc1ccccc1N1CCN(C(=O)C2c3ccccc3Oc3ccccc32)CC1`, the cytotoxicity was 56% (active). Compound `Cn1c(C(=O)N2CCC(C(=O)N3CCOCC3)CC2)cc2sccc21` has a cytotoxicity of 4.3%. Work on `Cn1c(=O)[nH]c(=O)c2c1nc(CN1CCN(c3ccccc3F)CC1)n2CC(N)=O` yielded a cytotoxicity of -7.3%. In the case of `Nc1nonc1C(=O)NCCNCc1cc(Br)ccc1OCc1ccccc1F`, the cytotoxicity was 99.7% (active). For `COc1ccc(-n2nnnc2S(=O)(=O)CC(=O)N2CCCCC2)cc1`, the cytotoxicity was 54.3% (active). In the case of `CCc1ccc(C2=CC(c3cc(Br)ccc3F)n3ncnc3N2)cc1` (configuration not stated), the cytotoxicity was 44.7%. For `CN(C)CCNC(=O)c1coc(=O)c(Br)c1`, the cytotoxicity was -5.5%. Work on `Cn1nc(-c2ccccc2)c(-c2nc(-c3cccc(C(F)(F)F)c3)no2)c1Cl` yielded a cytotoxicity of 6.9%. With `CN1C(=O)CSc2ccc(NC(=O)N3CCN(c4ccccn4)CC3)cc21` the cytotoxicity was -6.2%. In the case of `CCCCOC(=O)Cn1c(=N)n(CCN2CCOCC2)c2ccccc21`, the cytotoxicity was -3.2%. In the case of `CC(=O)Cc1nsc(NC(=O)C2Cc3ccccc3C(=O)O2)n1` (configuration not stated), the cytotoxicity was -9.2%. With `CCSc1nnc(NC(=O)c2ccccn2)s1` the cytotoxicity was -11%. Compound `CCOC(=O)Cn1c(=O)oc2cc(S(=O)(=O)N3CCN(c4ccccn4)CC3)ccc21` has a cytotoxicity of -4.7%. With `CC1(C(=O)NC2CCCC2)CCC(=O)N1Cc1ccc2c(c1)OCO2` (configuration not stated) the cytotoxicity was 20.7%. In the case of `COc1ccc(C(=O)N2CCN(c3cccc(Cl)c3)CC2)cc1`, the cytotoxicity was -4.7%. Compound `O=S(=O)(c1ccccc1C(F)(F)F)N1CCC(n2cnc3ccccc32)CC1` has a cytotoxicity of -0.9%. `O=C(C1CC1)N1CCCN(C(=O)C2CC2)CC1` gave a cytotoxicity of 1.3%. For `Cc1ccc(C(=O)N2c3ccccc3N(Cc3ccccc3)C(=O)C2(C)C)cc1`, the cytotoxicity was -12.6%. `N#CC1=C2C=CC=CN2CC1=O` showed a cytotoxicity of -0.7%. In the case of `O=C(Cc1ccc(F)cc1)NCCc1ccccc1`, the cytotoxicity was -6.5%. Work on `CCOC(=O)C1CCN(C(=O)CCCN2C(=O)c3ccccc3C2=O)CC1` yielded a cytotoxicity of 5%. In the case of `COc1ccc(S(=O)(=O)Nc2ccc(N(C)C(C)=O)cc2)cc1`, the cytotoxicity was 4.3%. With `COc1ccc2c(c1)Sc1ccccc1N2CCN(C)C` the cytotoxicity was 58.8% (active). For `COc1ccccc1NC1=NC(c2ccc(Cl)cc2)N=C(N)N1` (configuration not stated), the cytotoxicity was 60.5% (active). For `COc1ccc(-c2nnc3n2N=C(c2ccccc2)CS3)cc1OC`, the cytotoxicity was -10.6%. In the case of `COc1ccc([C@H]2[C@@H](C#N)[C@H](C#N)N3CCCN23)cc1`, the cytotoxicity was 5.9%. `Cc1cc(C)n2cc(CSc3nc4cc(Cl)ccc4o3)nc2n1` gave a cytotoxicity of 1%. With `CCOC(=O)c1ccc(N=CC2=C(O)CC(c3ccco3)CC2=O)cc1` (configuration not stated) the cytotoxicity was -1.5%. `COc1cccc(C(=O)NCC(=O)N2CCC(C)CC2)c1` showed a cytotoxicity of 7.2%. For `CCc1ccccc1NC(=O)CN(C)Cc1nc(N)nc(Nc2ccccc2C)n1`, the cytotoxicity was -1%. For `Cc1nn(C)cc1C1C2=C(CC(C)(C)CC2=O)OC2=C1C(=O)CC(C)(C)C2`, the cytotoxicity was 14.2%. In the case of `CCOc1cc(-c2noc(-c3ccncc3)n2)cc(Br)c1OC`, the cytotoxicity was -6.4%. Work on `Cc1ccccc1NC(=O)c1cccc2nccnc12` yielded a cytotoxicity of -4.6%. `C/C=C/COC(=O)c1[nH]c2c(c1C)C(=O)CC(c1ccc(N(C)C)cc1)C2` (configuration not stated) showed a cytotoxicity of -0.3%. For `O=c1c2ccccc2c(C=NC2CCS(=O)(=O)C2)c(O)n1-c1ccccc1` (configuration not stated), the cytotoxicity was -6.8%. `COC1(OC)N=C(N)C2(C#N)C(c3cccc(Oc4ccccc4)c3)C12C#N` (configuration not stated) showed a cytotoxicity of 0.4%. With `Cc1onc(-c2ccccc2)c1C(=O)Nc1ccccc1N1CCOCC1` the cytotoxicity was 3.3%.

Reference: PubChem BioAssay AID620 (Sanford-Burnham Center for Chemical Genomics, 2007)
